This is part of a sample that, as a whole, favours compounds with a hit. Of some 83,000 tested, about 20% had one in any assay.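 Interpretation: 100, growth as untreated; towards 0, rising growth inhibition; 0, no net growth; 0 to -100, cell death. Compounds scoring below 10 were considered active.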 A number with no mark means an inactive call. Active and inactive are the calls of the source.
Key:
Experiment in all cases: NCI-60 one-dose screen, 48 h (100 = growth as untreated, 0 = no growth, -100 = all killed)
Details in all cases: 10 µM
NCI-H23 lung = system: NCI-H23 lung
NCI-H226 lung = system: NCI-H226 lung
NCI-H322M lung = system: NCI-H322M lung
NCI-H460 lung = system: NCI-H460 lung
NCI-H522 lung = system: NCI-H522 lung
786-0 renal = system: 786-0 renal
COLO 205 colon = system: COLO 205 colon
DU-145 prostate = system: DU-145 prostate
K-562 leukemia = system: K-562 leukemia
MALME-3M melanoma = system: MALME-3M melanoma
MDA-MB-231 breast = system: MDA-MB-231 breast
RXF 393 renal = system: RXF 393 renal
SF-295 CNS = system: SF-295 CNS
SF-539 CNS = system: SF-539 CNS
UACC-257 melanoma = system: UACC-257 melanoma
M14 melanoma = system: M14 melanoma
HCT-15 colon = system: HCT-15 colon
HOP-62 NSCLC = system: HOP-62 NSCLC
A549/ATCC NSCLC = system: A549/ATCC NSCLC
SF-268 CNS = system: SF-268 CNS

Row | Structure (SMILES) | growth (NCI-H23 lung) | growth (NCI-H226 lung) | growth (NCI-H322M lung) | growth (NCI-H460 lung) | growth (NCI-H522 lung) | growth (786-0 renal) | growth (COLO 205 colon) | growth (DU-145 prostate) | growth (K-562 leukemia) | growth (MALME-3M melanoma) | growth (MDA-MB-231 breast) | growth (RXF 393 renal) | growth (SF-295 CNS) | growth (SF-539 CNS) | growth (UACC-257 melanoma) | growth (M14 melanoma) | growth (HCT-15 colon) | growth (HOP-62 NSCLC) | growth (A549/ATCC NSCLC) | growth (SF-268 CNS)
1 | COc1ccc(-c2nc3ccccn3c2-c2nnc(-c3cc(OC)c(OC)c(OC)c3)o2)cc1 | 72.5% | 60.3% | 57.3% | 21.6% | 44.8% | 60.3% | 53.3% | 66.4% | 102% | 51.5% | 46.9% | 74.3% | 64.9% | 52.8% | 84.2% | 75.7% | 71.6% | – | – | –
2 | COc1ccc(/C=C2/CN(CCC#N)C/C(=C\c3ccc(OC)cc3)C2=O)cc1 | 31.1% | -6.76% (active) | – | 2.6% (active) | -28% (active) | -14.3% (active) | -52.3% (active) | 5.29% (active) | 1.95% (active) | -44.7% (active) | -25.4% (active) | -63% (active) | -32.7% (active) | 9.73% (active) | 17.4% | 0.654% (active) | 0.438% (active) | -38% (active) | -4.55% (active) | 0.448% (active)
3 | O=C(CCCCC[P+](c1ccccc1)(c1ccccc1)c1ccccc1)NC(COC(=O)C(Cl)Cl)(COC(=O)C(Cl)Cl)COC(=O)C(Cl)Cl | 108% | 102% | – | 106% | 126% | 99.6% | 98.1% | 114% | 98.2% | – | 111% | 101% | 99% | 107% | 97.5% | 102% | 99% | 96.1% | 96.5% | 103%
4 | Cc1nc2oc3ccccc3c(=O)c2cc1C(=O)NCc1ccccc1 | 85.9% | 105% | – | 32.2% | 86.4% | 61.5% | 39.9% | 77% | 13.1% | – | 87.9% | 113% | 43.2% | 93.4% | 68.1% | 45.9% | 70.2% | 90.5% | 68.9% | 83%
5 | CSCCCNC(=O)c1ccc2c(c1)/C(=C/c1[nH]c(C)cc1C)C(=O)N2 | 28.6% | 41.8% | – | 30.8% | 41% | 6.49% (active) | 31.5% | 27.9% | 49.1% | -9.58% (active) | 20.9% | -31% (active) | 29.2% | 13.2% | 48.9% | 8.79% (active) | 22.5% | 35.5% | 29.2% | 31.6%
6 | O=S(=O)(Nc1ccccn1)c1ccc(N=Nc2ccc(O)c3ncccc23)cc1 | 14.5% | 21.3% | – | 5.48% (active) | -21.6% (active) | 21.4% | 108% | 27.6% | 6.51% (active) | -19.8% (active) | -2.1% (active) | 27.1% | 6.2% (active) | 10.8% | -23.5% (active) | 11.8% | 14.5% | 7.27% (active) | -6.8% (active) | 25%
7 | O=C1/C(=C\c2ccccc2)CN(C(=O)c2ccccc2)C/C1=C\c1ccccc1 | 57.5% | 37.3% | – | 60.1% | -0.751% (active) | 2.68% (active) | 41.5% | 24.6% | 2.41% (active) | -37.5% (active) | 7.59% (active) | -21.2% (active) | 15.7% | 69.4% | 4.53% (active) | -49.5% (active) | -18.6% (active) | 37.1% | 61.1% | 23.6%
8 | COc1cccc(Cn2c(-c3nonc3N)nc3ccccc32)c1 | 24.2% | – | 38.8% | 6.52% (active) | -18.4% (active) | 36.9% | -53.3% (active) | 4.99% (active) | 9.47% (active) | 68.3% | 27.7% | -40.1% (active) | -26.9% (active) | -34.6% (active) | 49.2% | 20.4% | 24.1% | 29.9% | 16.4% | 42%
9 | COc1ccc(OC)c(/C=C/c2nnc(Nc3ccc(Cl)cc3)o2)c1 | 87.8% | – | 58.6% | 15.5% | 92.9% | 27.9% | 74.2% | 78.9% | 80.6% | 41.5% | 70.9% | 56.3% | 46.9% | 90% | 100% | 77.9% | 98.3% | 35.3% | 40.2% | 76.5%
10 | COc1cc(OC)cc(-c2cncn2-c2ccc(-c3nc4cc(OC)cc(OC)c4s3)cc2)c1 | 57.5% | – | 82.8% | 51.3% | 61.3% | 66% | 79.5% | 78.1% | 19.2% | 48% | 66.5% | 58.1% | -22% (active) | 62.6% | 82.4% | 38.8% | 48.4% | 79.7% | 45.4% | 68.5%
11 | COc1ccc(-c2nn(-c3cccc(NC(=O)c4cccc(C(F)(F)F)c4)c3)cc2-c2ccncc2)cc1Cl | 52% | – | 47.3% | 8.19% (active) | -20.1% (active) | 17.1% | 17.3% | 50.5% | 14.8% | 12.6% | 9.03% (active) | 19.4% | -10.7% (active) | -39.6% (active) | 25.5% | 7.66% (active) | 26.9% | 41.9% | 19.8% | 37.5%
12 | CN(C)c1ccc(-c2cc(-c3cccc(NS(C)(=O)=O)c3)nc(N)c2C#N)cc1 | 21.5% | – | 21.1% | 5.32% (active) | 7.63% (active) | 31% | -71.2% (active) | -25.5% (active) | 10.9% | -7.09% (active) | -8.96% (active) | 20.3% | 0.228% (active) | 3.52% (active) | 80.4% | 11.6% | 24% | 44.1% | 25.9% | 20.8%
13 | CCC(=O)N1C/C(=C/c2ccc(Cl)cc2)C(=O)/C(=C/c2ccc(Cl)cc2)C1 | -25.6% (active) | – | -16.6% (active) | -13.8% (active) | -58.7% (active) | -69% (active) | -76.5% (active) | -41.6% (active) | 1.74% (active) | -66.2% (active) | -22% (active) | -94% (active) | -35.8% (active) | -64.7% (active) | -40.3% (active) | -61.9% (active) | 0.422% (active) | -53% (active) | -26.7% (active) | -30.4% (active)
14 | CCN1CCCC1CNC(=O)c1ncc(-c2ccc(C(F)(F)F)cc2)c(NC2CCCCCC2)n1 (stereo unspecified) | 92.5% | – | 84.7% | 80.4% | 69.1% | 84.5% | 42.7% | 83.2% | 8.32% (active) | 54% | 67.3% | 74.1% | 69.3% | 94.7% | -46.2% (active) | 26.1% | 90.8% | 97% | 77.2% | 86.8%
15 | COc1ccc(OC)c(/C=C/c2nc(SCc3ccccc3)n(-c3ccc(Cl)cc3)n2)c1 | 54.3% | – | 82.9% | 24.4% | 66.6% | 48.8% | 114% | 77.7% | 18.2% | 34.9% | 67.1% | 82.8% | -15.4% (active) | 44.2% | 74% | 14.1% | 34% | 79.4% | 46.5% | 57.7%
16 | CC[C@H](C)C(=O)O[C@H]1CCC=C2C=C[C@H](C)C(CCC3C[C@@H](O)CC(=O)O3)[C@H]21 (stereo partly specified) | 64.4% | – | 44.6% | 92.9% | 23% | 84.8% | 89% | 110% | 71.5% | 89.1% | 2.32% (active) | 70.2% | 8.14% (active) | 85.8% | 75.2% | 61.7% | 55.8% | 87% | 97.2% | 33.8%
17 | COc1cc(NC(=O)c2sc3nc4c(cc3c2N)C(O)CCC4)cc(OC)c1 (stereo unspecified) | 99.3% | – | 88.7% | 104% | 69% | 97.3% | 105% | 108% | 27.9% | 77.6% | 88.9% | 90.4% | 87.5% | 87.7% | 89.2% | 75.4% | 60.1% | 65.8% | 86.1% | 103%
18 | Cn1c(C(N)=O)cc2c1-c1nc(Nc3ccccc3)ncc1CCC2 | 52% | – | 46.6% | 37.6% | 33.5% | 49.9% | 59.8% | 55.5% | 49.8% | – | 38.1% | 3.67% (active) | 60.6% | 35.5% | 74.3% | 45.5% | 34.6% | 38.8% | 31.1% | 47.8%
19 | CN(C)CCN=c1nc2c(c(N)n1-c1ccccc1)c(=S)n(-c1ccccc1)c(=S)n2-c1ccccc1 | 67.6% | – | 58.5% | 3.8% (active) | 34.2% | -83.5% (active) | 6.65% (active) | 45% | -11.4% (active) | -89.5% (active) | -13% (active) | -39.1% (active) | -61.5% (active) | -86.9% (active) | -74.6% (active) | -84.4% (active) | 18.8% | 6.19% (active) | 35.3% | 24%

From PubChem BioAssay (NCI)
